{
  "source": "PubChem BioAssay (NCI)",
  "system": "HL-60(TB) leukemia",
  "assay": "NCI-60 one-dose screen, 48 h (100 = growth as untreated, 0 = no growth, -100 = all killed)",
  "settings": "10 µM unless noted",
  "note": "Several values for one entry are separate records, joined by “and”; a condition that tells them apart may be missing. Equal entries are not always repeated. This is part of a sample that, as a whole, favours compounds with a hit. Of some 83,000 tested, about 20% had one in any assay.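 Cell lines were cultured in 96-well plates, exposed to a single compound concentration, and assessed for percent growth 48 hours later.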 A number with no mark means an inactive call. Activity calls are given as the source filed them. Rule for the calls: active = growth percent below 10; inactive = the rest.",
  "data": [
    {"smiles": "CSc1nc2sc3cc(Cl)ccc3n2c(=N)c1C#N", "values": [
      {"measurement": "growth", "value": 121, "unit": "%"}
    ]},
    {"smiles": "CCCCCCCCCCCCCCCC[N+](C)(C)CCN(Cc1ccc(OC)cc1)c1ncccn1", "values": [
      {"measurement": "growth", "value": "-52.7% (active) and -2.88% (active)"}
    ]},
    {"smiles": "Nc1nc2c3ccncc3cc(-c3cccc(Cl)c3)c2c2cnccc12", "values": [
      {"measurement": "growth", "value": "6.71% (active)"}
    ]},
    {"smiles": "OC1CCC(Oc2cccc3cnc(Nc4ccc5nc[nH]c5c4)nc23)CC1", "note": "(centres undefined)", "values": [
      {"measurement": "growth", "value": "-26.1% (active) and 9% (active)"}
    ]},
    {"smiles": "CCOc1ccc(Nc2nc(-c3c(C)nc4ncccn34)cs2)cc1", "values": [
      {"measurement": "growth", "value": "-34.1% (active)"}
    ]},
    {"smiles": "O=C(Nn1c2c(sc1=NCc1ccccc1)C(=O)c1ccccc1C2=O)c1cc2ccc1CCc1ccc(cc1)CC2", "values": [
      {"measurement": "growth", "value": 27, "unit": "%"}
    ]},
    {"smiles": "Cc1cnc(C(=O)NNc2nc3sc4c(c3c(=O)n2C)C(C)CCC4)cn1", "note": "(centres undefined)", "values": [
      {"measurement": "growth", "value": "-32.3% (active)"}
    ]},
    {"smiles": "Nc1ccc2c(c1)Cc1cc(N)c(Br)cc1-2", "values": [
      {"measurement": "growth", "value": 86.4, "unit": "%"}
    ]},
    {"smiles": "N#Cc1c(O)c2c(c(O)c1C#N)C(=O)c1ccccc1C2=O", "values": [
      {"measurement": "growth", "value": "-38.1% (active)"}
    ]},
    {"smiles": "CN1CCN(C(=O)[C@]2(C)CC[C@]3(C)CC[C@]4(C)C(=CC(=O)[C@@H]5[C@@]6(C)CCC(=O)NC(C)(C)[C@@H]6CC[C@]54C)[C@@H]3C2)CC1", "values": [
      {"measurement": "growth", "value": 95.7, "unit": "%"}
    ]},
    {"smiles": "CCCCNC(=O)Oc1ccc2c(=O)c3sc4c(=O)c5ccccc5c(=O)c4c3c(=O)c2c1", "values": [
      {"measurement": "growth", "value": "-43.3% (active)"}
    ]},
    {"smiles": "CCCC(O)Cn1ncc(C(=O)OCC)c1NC(=O)NCc1ccccc1F", "note": "(centres undefined)", "values": [
      {"measurement": "growth", "value": 81.6, "unit": "%"}
    ]},
    {"smiles": "COc1ccc2cc(-c3ccc(NC(C)=O)c(=O)o3)ccc2c1", "values": [
      {"measurement": "growth", "value": 95.1, "unit": "%"}
    ]},
    {"smiles": "CN(C)CCNc1nc2ccccc2c2c(=O)c3ccccc3sc12", "values": [
      {"measurement": "growth", "value": "9.19% (active)"}
    ]}
  ]
}
